# ChEMBL document CHEMBL1961873, “Compounds: GSK PKIS; Assays: Nanosyn kinase panel” (2012)
# Experiments:
# [1] = target: T1, 3-phosphoinositide-dependent protein kinase 1 (Homo sapiens) (UniProt O15530); settings: at 0.1 µM;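 also: values are mean inhibition of PDK1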
# T1 sequence (whole entry): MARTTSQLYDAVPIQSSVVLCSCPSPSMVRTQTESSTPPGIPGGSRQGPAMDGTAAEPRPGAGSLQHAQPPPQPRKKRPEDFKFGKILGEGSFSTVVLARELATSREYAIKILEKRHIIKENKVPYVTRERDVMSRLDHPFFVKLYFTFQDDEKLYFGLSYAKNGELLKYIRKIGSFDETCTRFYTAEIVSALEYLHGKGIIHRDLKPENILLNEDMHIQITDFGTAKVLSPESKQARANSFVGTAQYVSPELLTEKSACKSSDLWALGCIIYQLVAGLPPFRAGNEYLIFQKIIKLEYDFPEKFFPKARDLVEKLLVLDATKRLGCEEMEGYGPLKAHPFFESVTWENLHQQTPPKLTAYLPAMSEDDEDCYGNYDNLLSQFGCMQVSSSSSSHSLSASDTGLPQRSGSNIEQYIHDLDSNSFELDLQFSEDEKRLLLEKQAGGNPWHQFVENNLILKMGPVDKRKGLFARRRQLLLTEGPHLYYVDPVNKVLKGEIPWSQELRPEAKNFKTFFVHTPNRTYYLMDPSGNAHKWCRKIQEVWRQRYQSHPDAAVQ
# [2] = target: cAMP-dependent protein kinase catalytic subunit alpha (Homo sapiens) (UniProt P17612); settings: at 0.1 µM
# [3] = target: cAMP-dependent protein kinase catalytic subunit alpha (Homo sapiens) (UniProt P17612); settings: at 1 µM
# [4] = target: Protein kinase C alpha type (Homo sapiens) (UniProt P17252); settings: at 0.1 µM
# [5] = target: Protein kinase C alpha type (Homo sapiens) (UniProt P17252); settings: at 1 µM
# [6] = target: Protein kinase C beta type (Homo sapiens) (UniProt P05771); settings: at 0.1 µM
# [7] = target: Protein kinase C beta type (Homo sapiens) (UniProt P05771); settings: at 1 µM
# [8] = target: Protein kinase C eta type (Homo sapiens) (UniProt P24723); settings: at 0.1 µM
# [9] = target: Protein kinase C eta type (Homo sapiens) (UniProt P24723); settings: at 1 µM
# [10] = target: Protein kinase C gamma type (Homo sapiens) (UniProt P05129); settings: at 0.1 µM;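 also: values are mean percent inhibition of PKC gamma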
# Sequence of Protein kinase C beta type (Homo sapiens) (P05771 2-671 limits assumed): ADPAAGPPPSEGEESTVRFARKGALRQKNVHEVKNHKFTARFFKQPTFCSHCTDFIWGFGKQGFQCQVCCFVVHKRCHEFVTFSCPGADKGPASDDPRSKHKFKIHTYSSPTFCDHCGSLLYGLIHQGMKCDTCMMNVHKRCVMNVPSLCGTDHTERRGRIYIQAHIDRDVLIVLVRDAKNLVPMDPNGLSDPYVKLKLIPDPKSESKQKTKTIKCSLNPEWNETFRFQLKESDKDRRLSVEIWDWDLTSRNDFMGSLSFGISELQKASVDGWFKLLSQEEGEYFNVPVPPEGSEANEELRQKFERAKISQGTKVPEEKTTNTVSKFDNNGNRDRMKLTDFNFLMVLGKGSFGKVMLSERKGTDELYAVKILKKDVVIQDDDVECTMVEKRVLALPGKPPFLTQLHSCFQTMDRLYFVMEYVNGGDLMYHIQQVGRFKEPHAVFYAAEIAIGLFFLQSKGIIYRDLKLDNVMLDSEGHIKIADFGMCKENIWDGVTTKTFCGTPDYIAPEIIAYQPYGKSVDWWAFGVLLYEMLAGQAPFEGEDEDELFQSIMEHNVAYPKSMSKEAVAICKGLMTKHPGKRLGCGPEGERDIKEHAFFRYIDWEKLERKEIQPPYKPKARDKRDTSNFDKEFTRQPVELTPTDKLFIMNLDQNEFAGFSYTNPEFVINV
# Sequence of Protein kinase C eta type (Homo sapiens) (P24723 whole entry): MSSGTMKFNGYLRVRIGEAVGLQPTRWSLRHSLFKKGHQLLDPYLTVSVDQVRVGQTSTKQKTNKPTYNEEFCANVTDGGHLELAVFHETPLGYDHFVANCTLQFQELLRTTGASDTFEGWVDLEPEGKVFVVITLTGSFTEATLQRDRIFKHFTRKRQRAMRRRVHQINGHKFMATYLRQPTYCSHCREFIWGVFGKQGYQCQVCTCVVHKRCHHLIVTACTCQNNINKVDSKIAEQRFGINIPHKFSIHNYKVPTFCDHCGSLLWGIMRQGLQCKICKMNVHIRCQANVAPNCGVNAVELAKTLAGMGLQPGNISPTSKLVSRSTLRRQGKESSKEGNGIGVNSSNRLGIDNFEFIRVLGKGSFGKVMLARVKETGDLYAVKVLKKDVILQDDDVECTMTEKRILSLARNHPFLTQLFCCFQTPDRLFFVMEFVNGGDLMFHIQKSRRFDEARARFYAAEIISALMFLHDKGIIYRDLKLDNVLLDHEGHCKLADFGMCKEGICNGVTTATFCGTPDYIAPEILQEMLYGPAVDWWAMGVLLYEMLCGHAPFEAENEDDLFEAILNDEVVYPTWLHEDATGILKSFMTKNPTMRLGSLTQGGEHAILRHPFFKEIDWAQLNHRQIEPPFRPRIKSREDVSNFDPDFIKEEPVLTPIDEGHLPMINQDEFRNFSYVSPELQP
Compound,inhibition [1] [%],inhibition [2] [%],inhibition [3] [%],inhibition [4] [%],inhibition [5] [%],inhibition [6] [%],inhibition [7] [%],inhibition [8] [%],inhibition [9] [%],inhibition [10] [%]
Nc1nc(-c2cccc(Cl)c2)c(-c2ccc3ncccc3n2)s1,0.49,2.34,4.12,1.05,1.4,2.33,4.87,5.47,7.42,1.18
CC(C)(CO)CNC(=O)c1ccc2c(c1)/C(=N/Nc1ccc(S(N)(=O)=O)cc1)C(=O)N2,13.1,0.87,1.58,-0.39,0.27,-0.69,0.02,2.86,-0.08,1.72
NS(=O)(=O)c1ccc(Nc2ncc(-c3ccccc3)o2)cc1,4.51,1.3,3.27,0,1.96,-0.16,1.54,3.2,1.9,1.28
COc1cc(/C=N/Nc2ncnc3[nH]ncc23)ccc1O,2.95,1.43,5.96,0.03,3.59,-0.06,4.56,0.97,7.35,2.16
Cc1cccc2c1NC(=O)/C2=N\Nc1ccc(S(N)(=O)=O)cc1,2.44,1.54,2.59,0.55,5.16,0.49,-1.37,4.66,3.34,-3
CN1CCC(n2cnc(-c3ccc(F)cc3)c2-c2ccnc(Nc3ccccc3)n2)CC1,3.8,2.92,16.7,19.4,65.2,16.1,51,2.14,2.72,5.68
COc1ccc(-c2cc3c(N)ncnc3o2)cc1,-0.95,-0.06,0.18,-0.88,3,-0.74,-2.12,-4.39,-1.49,0.2
Cc1cccc(Nc2ncc(-c3ccccc3)o2)c1,1.5,12.6,13.8,0.24,3.41,3.52,5.79,2.87,0.87,3.99
Fc1ccc(-c2nn3ccccc3c2-c2ccncc2)cc1,0.82,2.55,16,0.75,3.12,8.61,37.8,1.31,3.71,-2.68
COc1cccc(-n2ncc3c(N/N=C/c4ccc(F)cc4)ncnc32)c1,0.01,1.66,3.69,0.47,1.43,1.01,0.97,3.28,2.58,0.86
COC(=O)c1sc(-n2cnc3cc(OC)c(OC)cc32)cc1OCc1ccccc1C(F)(F)F,1.42,1.59,0.74,0.62,1.49,-0.94,0.17,2.15,0.99,3.39
c1cc(-c2cnn3nc(N4CCOCC4)ccc23)nc(NC2CC2)n1,4.31,1.21,1.42,1.17,6.27,-0.45,-0.77,2.39,2.99,6.1
Nc1nc(-c2ccc(F)cc2)c(-c2ccc3ncccc3n2)s1,3.99,1.65,3.75,1.13,2.9,0.21,3.92,1.76,6.71,2.26
CNC(=O)c1cncc(/C=C/c2ccccc2Cl)c1,-0.25,1.4,3.17,0.42,-0.07,2.7,5.12,1.33,2.39,3.03
O=C(Nc1n[nH]c2cc(-c3ccc(F)cc3)ccc12)C1CC1,1.87,1.56,5.1,0.82,2.18,2.92,6.56,3.22,6.59,3.26
CS(=O)(=O)CCNCc1ccc(-c2ccc3ncnc(Nc4ccc(OCc5ccccc5)c(C(F)(F)F)c4)c3c2)o1,-0.19,1.37,1.5,0.59,0.28,0.21,1.23,4.55,5.11,2.66
COc1ccc2[nH]c3c4[nH]c5ccc(OC)cc5c4c4c(c3c2c1)C(=O)NC4=O,29.8,4.03,17.2,4.27,28.7,1.55,8.91,3.82,19.5,4.07

Compound,inhibition [1] [%],inhibition [2] [%],inhibition [3] [%],inhibition [4] [%],inhibition [5] [%],inhibition [6] [%],inhibition [7] [%],inhibition [8] [%],inhibition [9] [%],inhibition [10] [%]
N#Cc1c(NC(=O)c2ccc(F)cc2)sc2c1CCCC2,0.85,1.5,2.64,0.43,-0.26,-1.4,2.12,3.5,2.09,0.54
CS(=O)(=O)CCNCc1coc(-c2ccc3ncnc(Nc4ccc(OCc5ccccc5)cc4)c3c2)c1,6.29,1.59,2.39,0.46,1.78,0.47,-1,4.58,3.63,-2.12
COc1cc2c(cc1Nc1nc(Nc3ccsc3C(N)=O)c3cc[nH]c3n1)N(C(=O)CN(C)C)CCC2(C)C,2.56,2.98,8.67,4.21,34.3,2.16,3.73,6.04,9.1,8.05
CCn1c(-c2nonc2N)nc2cnc(Oc3cccc(NC(=O)c4ccc(N(C)C)cc4)c3)cc21,1.22,19.6,70.5,0.56,7.8,16.7,53.6,43.6,88,3.96
COc1ccc(-c2oc3ncnc(N)c3c2-c2ccc(NC(=O)Nc3cc(C(F)(F)F)ccc3F)cc2)cc1,1.13,3.34,4.14,0.71,1.62,3.38,6.16,6.58,5.99,1.64
CN(C)CCOc1ccc(-c2nc(-c3ccncc3)c(-c3ccc4c(c3)CC/C4=N\O)[nH]2)cc1,0.77,1.46,4.29,0.58,1.61,1.27,11.9,1.48,3.32,1.85
CCNC(=O)O[C@H]1CN[C@H](C#Cc2cc3ncnc(Nc4ccc(OCc5cccc(F)c5)c(Cl)c4)c3s2)C1,4.86,1.62,1.22,0.4,1.1,0.61,-2.05,3.54,-2.11,-1.05
CN1CCC(n2cnc(-c3ccc(F)cc3)c2-c2ccnc(N)n2)CC1,3.73,3.06,7.95,1.23,10.6,0.83,7.02,3.71,4.79,0.37
COc1ccc(-c2nn3ncccc3c2-c2ccnc(Nc3ccc4c(c3)OCCO4)n2)cc1,-0.83,0.73,2.32,-1.17,0.51,-1.85,3.69,1.65,2.32,0.61
COC(=O)Nc1nc2ccc(S(=O)(=O)c3ccc(NC(=O)Nc4cc(C(F)(F)F)ccc4F)cc3)cc2[nH]1,1.73,1.93,1.3,0.42,-0.51,0.31,0.32,0.95,2.18,0.47
N#Cc1c(NC(=O)CN2CCOCC2)sc2c1CCCC2,2.07,2.3,1.82,2.23,5.72,0.89,2.05,5.18,3.17,3.77
CCCN1CCC(c2ccc(Nc3nc(Nc4cc(F)ccc4C(N)=O)c4cc[nH]c4n3)c(OC)c2)CC1,0.96,2.33,3.51,0.66,16.6,0.19,4.9,2.99,9.93,3.12
CNC(=O)c1cc(-c2ccc(F)cc2)cc(-c2ccc(S(=O)(=O)N3CCCC3)cc2)c1N,1.46,0.9,0.32,0.46,1.02,-0.39,0.24,3.68,1.41,2.34
CC(=O)NCc1cccc(C#Cc2cncnc2Nc2ccc(OCc3cccc(F)c3)c(Cl)c2)c1,0.04,0.53,0.58,0.2,1.17,-0.24,3.27,1.39,3.4,-0.73
COC(=O)Nc1nc2ccc(Oc3ccc(NC(=O)Nc4cccc(Cl)c4)cc3)cc2[nH]1,-0.86,2.12,0.79,0.15,-0.86,-1.37,-5.17,0.84,-0.24,0.84
NC(=O)c1sc(-n2cnc3ccc(C(F)(F)F)cc32)cc1OCc1ccccc1Br,2.61,3.12,6.29,0.78,1.26,-0.05,1.5,-0.93,1.21,-0.86
